Experimental findings from the supplement of paper PMC9177965 are described below.

For test [1], the system named is HT29 sg-Ctrl (RNF43 wildtype). As to the kind of experiment: cell viability activity relative to DMSO (negative = inhibition); higher = more viable cells (less growth inhibition). The settings on record: 5 µM; 96 h. The procedure: (§1)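 Broad Repurposing Library primary screen at a single dose of 5 uM. HT29 sg-Ctrl and HT29 RNF43 G659fs CRISPR-edited isogenic cells were seeded at 2500 cells/well in 384-well plates in duplicate and treated for 96 h. Viability was read by CellTiter-Glo and reported as % activity relative to DMSO, with MG132 as the positive control (negative = growth inhibition).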

For test [2], the system named is HT29 RNF43 G659fs (RNF43 659mut, CRISPR-edited). The description is as above. The settings on record: 5 µM; 96 h. The protocol:
as §1

For `C/C(=N\NC(=S)N1CCC1)c1ccccn1`, the cell viability activity in test [1] was -88.9%.
On the same count and under the same terms, as for `Clc1ccc(NN=C(c2ccccc2)c2ccccn2)nc1`, the figure is -65.6%.
For the molecule `CCCCCCOc1nsnc1C1=CCCN(C)C1`, the cell viability activity is -59.1% in test [2] and -58.7% in test [1].
The corresponding values for `C[n+]1cc2c3c(ccc2c2ccc4cc5c(cc4c21)OCO5)OCO3` are -97.3% and -96.2%.
The corresponding values for `C[C@@H]1CC[C@@]2(NC1)O[C@H]1C[C@H]3[C@@H]4CC=C5C[C@@H](O[C@@H]6O[C@H](CO)[C@@H](O[C@@H]7O[C@@H](C)[C@H](O)[C@@H](O)[C@H]7O)[C@H](O)[C@H]6O[C@@H]6O[C@@H](C)[C@H](O)[C@@H](O)[C@H]6O)CC[C@]5(C)[C@H]4CC[C@]3(C)[C@H]1[C@@H]2C` are -94% and -86.6%.
As for `COC(=O)C1=C(C)NC(C)=C(C(=O)OCCCN2CCC(c3ccccc3)(c3ccccc3)CC2)[C@@H]1c1cccc([N+](=O)[O-])c1`, the cell viability activity is -65.6% in test [2] and -91.4% in test [1].
The matching figures for `Cc1ccc([N+](=O)[O-])cc1S(=O)(=O)N(C)/N=C/c1cnc2ccc(Br)cn12`: -88.7% and -94.4%.
The corresponding values for `COc1c(OCCCN2CCOCC2)ccc2c3n(c(=NC(=O)c4cnc(N)nc4)nc12)CCN3` are -59.6% and -46.8%.
For `Cc1nc(C#Cc2ccnc(Cl)c2)c(C)n1-c1ccc(OC(F)(F)F)cc1`, in test [1], the cell viability activity is -18.5%.
Regarding `Nc1ccc(-c2cccc3c(=O)cc(N4CCOCC4)oc23)cc1`, the cell viability activity was -64.9% in test [2] and -76.6% in test [1].
Take `CN1CCN(c2ccc(OC(F)(F)F)c(Nc3ncc4c(n3)-c3c(c(C(N)=O)nn3CCO)CC4)c2)CC1`: the figures for the cell viability activity in test [2] and in test [1] were -69% and -82.8%, respectively.
`COc1ccc(-c2nc(N3CCOCC3)c3sc(CN(C)c4ncc(C(=O)NO)cn4)cc3n2)cn1`: the cell viability activity in test [1] was -93.5%.
